Screening results (PubChem)
An excerpt weighted towards active compounds, which were near 7.4% of everything screened.
FLuc counter: inhibits or activates purified firefly luciferase, miR-21 counter-screen; Potency, µM (titrated, usually from 57.5 µM), hits mostly inhibitors; AID 588342; purified FLuc, Km substrates, luminescence inhibition; hit rate 6.9% among 360,000; also: nearly all actives have a fitted effect of over 55% in size
Target sequence (P08659 whole entry, looked up): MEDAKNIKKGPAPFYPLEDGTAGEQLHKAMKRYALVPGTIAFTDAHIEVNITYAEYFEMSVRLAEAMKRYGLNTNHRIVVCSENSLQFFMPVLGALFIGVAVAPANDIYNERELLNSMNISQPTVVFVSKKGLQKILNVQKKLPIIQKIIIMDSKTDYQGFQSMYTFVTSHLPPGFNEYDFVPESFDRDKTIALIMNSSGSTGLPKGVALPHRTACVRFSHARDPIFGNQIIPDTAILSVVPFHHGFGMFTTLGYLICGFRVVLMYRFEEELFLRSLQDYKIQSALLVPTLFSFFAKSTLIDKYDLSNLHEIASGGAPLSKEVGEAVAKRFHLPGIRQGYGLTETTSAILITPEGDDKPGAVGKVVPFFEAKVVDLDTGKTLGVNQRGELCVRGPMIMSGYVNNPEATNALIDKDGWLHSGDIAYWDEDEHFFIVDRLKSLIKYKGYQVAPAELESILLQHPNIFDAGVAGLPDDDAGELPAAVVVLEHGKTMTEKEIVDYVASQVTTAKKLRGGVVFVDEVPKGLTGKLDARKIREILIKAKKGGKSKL
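Purified P. pyralis luciferase (10nM final) with 10uM D-luciferin and 10uM ATP (Km levels) in 50mM Tris acetate pH 7.5, 10mM Mg acetate, 0.01% Tween-20, 0.05% BSA; qHTS 6-point titration, ~60 µM downward; luminescence read.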
SMN2 splice up: SMN2 splice variant enhancement. Potency, µM (doses to about 46.1 µM), hits mostly activators. hit rate 2.8% among 210,000. HEK293 SMN2-luciferase splicing reporter, luminescence, 30-36 h; also: nearly all actives have a fitted effect of over 55% in size
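HEK293 cells carry an SMN2 […]–luciferase reporter in which exon 7 inclusion puts luciferase in frame. Cells were plated 10-12 h before compound addition, then incubated 30-36 h at 37C. ONE-Glo luminescence was read; sodium butyrate at 4.5 mM final served as control.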
Rab9 promoter act: activates the Rab9 promoter. hit rate 2.8% among 320,000. Huh7 Rab9 promoter-luciferase reporter, luminescence, 24 h. Potency, µM (top dose mostly 9.22 µM), actives largely listed as activators. AID 485297; also: nearly all actives have a fitted effect of over 60% in size
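Cell-based reporter: Huh7 stable for Rab9 promoter-driven luciferase, plated in reduced-serum medium with 10% FBS at 1500 cells/well, compound-treated 24 h at 37 °C, luminescence read after 10 min reagent.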
KinaseGlo FLuc: counter-screen: inhibitors of Kinase-Glo firefly luciferase | Q27757 | Kinase-Glo luciferase, ATP luminescence, 8 min | Potency, µM (series often up to 38.3 µM), usual class: inhibitors | hit rate 0.28% among 200,000 | AID 1379; also: nearly all actives have a fitted effect of over 60% in size
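Luminescence was the read-out, taken after 8-minute incubation at ambient temperature. Luciferase turned over luciferin with 10 uM ATP in imidazole pH 7.2 buffer containing KCl, MgCl2, Tween 20 and BSA.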
NPC1 prom act: NPC1 promoter activation. AID 485313. Potency, µM (top dose mostly 9.22 µM), usual class: activators. Huh7 NPC1 promoter luciferase reporter, 24 h. hit rate 2.4% among 320,000; also: nearly all actives have a fitted effect of over 60% in size
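NPC1 promoter–luciferase Huh7 cells; 24 h compound; luminescence.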
ELG1 genotox: inducers of genotoxicity in HEK293T ELG1-luciferase cells; AID 504466; hit rate 1.3% among 330,000; Potency, µM (highest dose often 46 µM), actives largely listed as activators; HEK293T ELG1-luciferase reporter, luminescence, 16 h; also: nearly all actives have a fitted effect of over 60% in size
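HEK293T cells expressing luciferase-tagged ELG1 were exposed to compound or DMSO vehicle for 16 hr at 37 °C and 5% CO2. Luciferase activity was then measured with ONE-Glo after 30 min at room temperature.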
Numbers stand for hits; 0 = inactive; ? = inconclusive; - = no result given; ! = a repeat was not active; [ ] = another dose, or the depositor's remark. Calls follow the shape of the dose curve; as a rule, active = well fitted curve in the direction sought with a large enough effect; inconclusive = small, poorly fitted or top-dose-only effect, or another doubt; inactive = no such curve, though single readings can be large; an effect the other way counts as inactive or inconclusive.

SMILES	FLuc counter	SMN2 splice up	Rab9 promoter act	KinaseGlo FLuc	NPC1 prom act	ELG1 genotox
N/C(=N\OC(=O)CCc1ccccc1)c1cccc(Br)c1	17µM	0	0	0	0	0
NCCNC(=O)c1c(NC(=O)c2ccccc2)sc2c1CCCC2	?	-	0	-	0	0
Cc1ccc(Nc2nnc(SCC(=O)c3ccc(O)cc3O)s2)cc1	11µM	-	0	-	0	0
O=c1oc2ccccc2cc1-c1nc(-c2cccs2)no1	0.6µM	-	-	-	-	-
COc1ccc(Nc2ccnc(Nc3ccc(OC)cc3)n2)cc1	7.6µM	0	?	0	?	0
CC1CCc2nc(NC(=O)CSc3nc4ccccc4o3)sc2C1 (centres undefined)	6.75µM	0	?	0	?	6.51µM
CCN(CC(=O)Nc1ccc(S(=O)(=O)N2CCCC2)cc1)CC(=O)Nc1ccccc1C(F)(F)F	-	-	-	-	-	0
C/C(=N\Nc1ccccc1)c1cccc(N)c1	21µM	-	?	-	0	?
COc1ccc(CCN=C(C)C2=C(O)C(c3ccccc3)OC2=O)cc1OC (centres undefined)	0	0	0	0	0	0
CC(C)c1ccc(CN(Cc2ccco2)c2cnc(S(C)(=O)=O)nc2C(=O)Nc2ccccc2)cc1	0	-	-	-	-	-
CC(=O)c1cnc2cc(C)nn2c1C	0	0	0	0	0	0
CCC1=Nc2cc(C(=O)NCCN3CCOCC3)ccc2Sc2ccc(Br)cc21	0	-	0	-	0	0
COc1ccc(C2C(C(C)=O)=C(O)C(=O)N2c2nccs2)cc1OC (centres undefined)	0	0	0	0	0	0
CC(C)c1ccc(/C=N/NC(=O)CCNC(=O)c2ccccc2)cc1	8.49µM	-	?	-	?	0
Cc1cccc(C)c1Nc1c(-c2ccc(N3CCOCC3)cc2)nc2cnccn12	?	-	0	-	0	0
O=C(O)C[C@H](NC(=O)CP(=O)(O)O)C(=O)O.[NH-][C@@H]1CCCC[C@@H]1[NH-].[Pt]	-	2.5µM	-	0[7.66 µM]	-	-
CN(C)S(=O)(=O)c1cccc(C(=O)NCCOC(=O)c2cc(F)c(F)cc2Cl)c1	0	-	0	-	0	0
CCCCC1CCC(C(=O)N(CC(C)C)c2c(N)n(Cc3ccccc3)c(=O)[nH]c2=O)CC1 (centres undefined)	0	-	0	-	0	0
CC(C)c1ccc(/C=C/C2=NNC(=O)CC2)cc1	5.36µM	10µM	?	0	0	?
O=C(CCCc1ccccc1)Nc1cccc(C(=O)O)c1	0.379µM	1.58µM	0.251µM	0	0.316µM	0
COc1ccc(C(=O)NCC(=O)OCC(=O)Nc2cccc(S(=O)(=O)N3CCCC3)c2)cc1	12µM	-	0	-	0	0
NC(N)=NS(=O)(=O)c1ccc(N/C=C\C(=O)c2ccncc2)cc1	0	-	0	0	0	0
CN1\C(=C/C=C/C=C/C=[N+](C)C)C(C)(C)c2ccccc21	8.5µM	0	0	11µM	0	0
Oc1ccccc1C1NN=C(c2ccccc2)S1 (centres undefined)	0.477µM	-	?	-	?	?
COc1ccccc1C(=O)Nc1nnc(S(=O)(=O)N2CCCCCC2)s1	10.7µM!	-	0	-	0	0
SMILES	FLuc counter	SMN2 splice up	Rab9 promoter act	KinaseGlo FLuc	NPC1 prom act	ELG1 genotox
c1ccc(OCc2nc3ccccc3s2)cc1	3.4µM	13µM	2.8µM	0	2.5µM	?
Cc1ccn2c(Nc3ccc4c(c3)OCCO4)c(-c3ccc(C)o3)nc2c1	13.5µM	?	-	-	-	-
O=C(O)c1ccc(N2CC3CC(C2)c2cccc(=O)n2C3)c(NC(=S)Nc2ccc(Br)cc2)c1 (centres undefined)	0	0	0	0	0	0
O=C(/C=C/c1ccc(Cl)cc1)N1CCOCC1	27µM	-	?	-	?	0
COn1c(-c2ccccc2)nc2ccc(Cl)cc21	12µM	0	?	0	?	0
CC(=O)COc1ccc2c(c1C)O/C(=C\c1ccco1)C2=O	5.36µM	-	?	-	?	?
CCc1ccc(C(=O)Nc2nnn(CC)n2)cc1	4.3µM	0.5µM	0.5µM	?	2µM	1.6µM
CC(=O)Nc1ccc(C2Nc3c(C)cc(C)cc3-c3cc(C)nn32)cc1 (centres undefined)	0	0	-	-	-	-
Cc1nnc(NC(=O)c2cccc(F)c2)s1	?	0	0	0	0	0
O=C(COc1ccccc1Cl)Nc1cccnc1	19µM	-	?	0	?	?
C=CCn1cccc(C(=O)Nc2ccc(C)cc2)c1=O	10.7µM	-	2.82µM	-	4.47µM	?
COc1cccc(-c2nnc(NC(C)=O)o2)c1	0	-	0	-	0	0
Cc1nn2cc(-c3ccccc3)nc2s1	4.3µM	10µM	1µM	0	0.35µM	?
CCOc1cc(CN2CCN(c3ncccn3)CC2)ccc1OC	0	-	0	-	0	0
O=C(O)c1ccc(-c2nc(-c3ccc(Cl)cc3Cl)cs2)cc1	8.49µM	11.2µM	1.41µM	0	1.58µM	?
COc1ccc(-c2cn3nc(N4CCCC(C(=O)NCc5ccccc5OC)C4)sc3n2)cc1 (centres undefined)	16.9µM	-	-	-	-	-
CN(C)S(=O)(=O)c1cccc(-c2cn3cc(Cl)ccc3n2)c1	?	0	0	0	0	?
COc1cc2c(=O)n(CCc3ccccc3)c(=O)n(CC(=O)Nc3ccccc3)c2cc1OC	0	0	-	-	-	-
O=C(O)c1cc(/C=C/c2ccc(N3CCOCC3)c([N+](=O)[O-])c2)nc2ccccc12	1.2µM	-	?	-	?	?
Cc1ccc(-c2nc(-c3ccncc3)no2)c(Cl)c1	0.48µM	-	?	-	0.63µM	0.46µM
Cc1cc(C)cc(NC(=O)Nc2ccc3c(c2)CCC3)c1	0	-	?	-	?	0
C=CCn1cc(/C=N/NC(=O)COc2cccc3cccnc23)c2ccccc21	?	0	0	0	0	0
CCN(CC)c1ccc(/C=C2\C(=O)c3ccc(C(=O)O)cc3C2=O)cc1	0.38µM	0	0	0	0	?
O=C(c1cccc(S(=O)(=O)Nc2ccc(F)cc2)c1)N1CCC1	0	-	0	-	0	0
CNC(=O)c1c[nH]c2ccc(S(=O)(=O)Nc3cccc(Cl)c3C)cc2c1=O	?	0	0	-	0	-
SMILES	FLuc counter	SMN2 splice up	Rab9 promoter act	KinaseGlo FLuc	NPC1 prom act	ELG1 genotox
COc1ccc(NC(=O)NC2CCCCCCC2)c(OC)c1	?	-	0	-	0	0
O=C(NNC(=O)c1ccc(F)cc1F)c1ccc(-n2cnnn2)cc1	0	-	0	-	0	0
CC(C)C(=O)Nc1ccc2nn(-c3ccc(F)cc3)nc2c1	0.849µM	-	0.0891µM	-	0.112µM	?
O=C(NC12CC3CC(CC(C3)C1)C2)c1ccc(-c2ccc(Br)cc2)o1	4.8µM	16µM	?	0	?	?
O=C(CSc1nnc(-c2ccccc2)o1)N1CCCc2ccccc21	0	0	-	-	-	-
O=C(CSC1=NCCS1)N1CCc2ccccc21	13µM	?	4µM	0	?	8.2µM
